Results as given in the supplement of paper PMC13380429.

Test system: Vero E6 infected with SARS-CoV-2
Assay: inhibition of SARS-CoV-2 cytopathic effect; higher = more antiviral protection, active = above 15
Conditions: 48 h

Measured: inhibition of SARS-CoV-2 cytopathic effect

O=C([O-])c1ccccc1-c1c2cc(Br)c(=O)cc-2oc2[c]([Hg+])c([O-])c(Br)cc12.[Na+].[Na+].[OH-] [merbromin]
inactive: 1 nM -11.2% | 8.33 nM -13.3% | 100 nM -11.5%

COc1nc(C)cnc1NS(=O)(=O)c1cccnc1-c1ccc(-c2nnco2)cc1 [zibotentan]
inactive: 1 nM -2.02% | 8.33 nM -0.17% | 100 nM -0.98% | 833.33 nM -3.56% | 10000 nM -1.47%

CCOc1ccc(Cc2nccc3cc(OCC)c(OCC)cc23)cc1OCC [ethaverine]
inactive: 1 nM -8.51% | 8.33 nM -11.9% | 100 nM -9.06% | 833.33 nM -7.91% | 10000 nM -8.28%

COc1ccc(Oc2c(Cl)cnn(C3c4ccccc4-c4ccccc43)c2=O)cc1
inactive: 1 nM -3.45% | 8.33 nM -3.66% | 100 nM 0.55% | 833.33 nM -0.63% | 10000 nM -0.88%

C[C@@H]1NC(C)(C)CO[C@@]1(O)c1cccc(Cl)c1 [radafaxine]
inactive: 1 nM -2.6% | 8.33 nM 3.35% | 100 nM 6.44% | 833.33 nM 7.12% | 10000 nM -0.21%

CN1CCN(c2ccc3nc(-c4c(N)c5c(F)cccc5[nH]c4=O)[nH]c3c2)CC1 [dovitinib]
inactive: 1 nM 1.8% | 8.33 nM 0.97% | 100 nM 0.34% | 833.33 nM -1.8% | 10000 nM -0.5%

CCCCN1CCC(CCC(=O)c2cc(Cl)c(N)cc2OC)CC1
inactive: 1 nM -0.14% | 8.33 nM -0.19% | 100 nM -0.31% | 833.33 nM -1.87% | 10000 nM -3.77%

C/C=C1\NC(=O)[C@H]2CSSCC/C=C/[C@H](CC(=O)N[C@H](C(C)C)C(=O)N2)OC(=O)[C@H](C(C)C)NC1=O [romidepsin]
inactive: 1 nM -1.04% | 8.33 nM 0.79% | 100 nM -0.75% | 833.33 nM -16.6% | 10000 nM -18%

Cc1ccc2c(c1)=C(c1ccccc1)C(C1=NN(C(=O)CCC(=O)O)C(c3ccc(Br)cc3)C1)C(=O)N=2 (stereo not drawn)
inactive: 1 nM -0.42% | 8.33 nM -0.1% | 100 nM 2.84% | 833.33 nM 3.61% | 10000 nM 0.79%

CCN(CC)CCOC(=O)c1ccc(N)cc1 [procaine]
inactive: 1 nM -1.32% | 8.33 nM -0.89% | 100 nM -0.82% | 833.33 nM -1.72% | 10000 nM -0.17%

NC1=NC(=O)N([C@H]2C[C@H](O)[C@@H](CO)O2)CN1
inactive: 1 nM -1.14% | 8.33 nM -2.12% | 100 nM 0.08% | 833.33 nM 0.71% | 10000 nM -0.27%

CCC(=O)NS(=O)(=O)c1ccc(-c2c(-c3ccccc3)noc2C)cc1 [parecoxib]
inactive: 1 nM -0.31% | 8.33 nM 0.02% | 100 nM 1.66% | 833.33 nM 1.26% | 10000 nM -1.54%

Nc1ncnc2c1ncn2[C@H]1CC[C@@H](CO)O1 [dideoxyadenosine]
inactive: 1 nM 2.15% | 8.33 nM 2.41% | 100 nM 2.1% | 833.33 nM 1.23% | 10000 nM 4.14%

CN1CCN(CCc2ccc(Cl)c(Cl)c2)CC1
inactive: 1 nM 0.05% | 8.33 nM 3.18% | 100 nM -0.38% | 833.33 nM 0.92% | 10000 nM -1.14%

O=c1c(O)c(-c2ccc(O)c(O)c2)oc2cc(O)cc(O)c12 [quercetin]
inactive: 1 nM 1.33% | 8.33 nM 0.85% | 100 nM 0.21% | 833.33 nM 1.78% | 10000 nM 3.03%

O[C@@H]1CCCC[C@H]1N1CCC(c2ccccc2)CC1 (racemic) [vesamicol]
inactive: 1 nM 0.17% | 8.33 nM 1.74% | 100 nM 0.78% | 833.33 nM 1.42% | 10000 nM 1.14%

Cc1cccc(NC(=O)c2ccc(C(F)(F)F)cc2C(=O)O)n1
inactive: 1 nM 0.74% | 8.33 nM 0.28% | 100 nM 1.41% | 833.33 nM 0.88% | 10000 nM 2.54%

COc1cc2c(cc1OC)CC(=O)N(CCCN(C)C[C@H]1Cc3cc(OC)c(OC)cc31)CC2 [ivabradine]
inactive: 1 nM -0.16% | 8.33 nM -0.37% | 100 nM -0.32% | 833.33 nM -1.75% | 10000 nM -1.11%
